Drawing on PubChem BioAssay, this text covers composite z-score and z-score for five compounds.

Activity calls are given as the source filed them.

Experiment [1] relates to PRMT1 (protein arginine N-methyltransferase 1). Put plainly: PRMT1 binders on small-molecule microarrays, primary screen, biochemical, small-molecule microarray, 635 nm fluorescence (AID 1088).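 Note: binding of Prmt1 protein to compounds spotted on small-molecule microarray slides.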 The conditions noted are these: small-molecule microarray binding, higher = more signal.
Experiment [2] can be described thus: yeast growth modulation, basal conditions, primary screen, YJM789 clinical isolate, OD600, 24 h (AID 1089).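 Note: growth of clinical yeast isolate S. cerevisiae YJM 789 seeded 1000 cells per well; test concentration not given here.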 Particulars: S. cerevisiae YJM789 growth, higher = more signal, called active from +8 up or from −8 down.
Experiment [3] in a line: fission yeast growth modulation, primary screen, strain 972, OD600, 24 h, no modulator (AID 1090).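 Note: basal condition with compound alone and no growth modifier present; test concentration not given here.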 The conditions noted are these: S. pombe 972 growth, higher = more signal, called active from +8 up or from −8 down.
A short description of experiment [4]: S. cerevisiae growth modulation with rapamycin, primary screen, strain BY4716, OD600, 96 h (AID 1091). Note: test concentration not given here. Particulars: higher = more signal, called active from +8 up or from −8 down.
In experiment [5] the target is Torsin-1A-interacting protein 2 (Homo sapiens) (UniProt Q8NFQ8). Briefly: LULL1 binders on small-molecule microarray, primary screen, cell lysate, human LULL1 lysate, 635/667 nm fluorescence (AID 1092).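 Note: probe is lysate of COS7 cells overexpressing human LULL1; score merges per-feature 667 nm fluorescence with signal-to-noise.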 Particulars: hLULL1 lysate binding, 635 nm fluorescence, higher = more signal.
The nature of experiment [6]: E. coli growth modulation, two-sided OD650, primary screen, E. coli filamentation project, strain DRC41, 24 h (AID 1093).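 Note: MC1000 strain lacking acrAB efflux and sulA so SOS filamentation is blocked; test concentration not given here.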 Particulars: OD650, 24 h, higher = more signal, called active from +8 up or from −8 down.
A short description of experiment [7]: small-molecule microarray binders of probe aLefty2, primary screen, biochemical, biotinylated probe, 635/667 nm fluorescence (AID 1094).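 Note: score merges spot fluorescence near 667 nm with spot signal-to-noise ratio.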 The conditions noted are these: higher = more signal.
In experiment [8] the test system is Noggin (protein binding on small-molecule microarray). Briefly: Noggin binders on small-molecule microarray, primary screen, biochemical, 635/667 nm fluorescence (AID 1095).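 Note: score merges 667 nm feature fluorescence with signal to noise over triplicate slides.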 The conditions noted are these: 635 nm fluorescence, higher = more signal.
Experiment [9] deals with Neurogenic locus notch homolog protein 3 (Homo sapiens) (UniProt Q9UM47). Put plainly: NOTCH3 binders on small-molecule microarray, primary screen, biochemical, 635/667 nm fluorescence (AID 1096). The conditions noted are these: NOTCH3 binding, 635 nm fluorescence, higher = more signal.
Experiment [10] can be described thus: small-molecule microarray binders of probe aEGFR, primary screen, biochemical, biotinylated probe, 635/667 nm fluorescence (AID 1097).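 Note: probe is a biotinylated anti-EGFR antibody binding compounds printed on slides; score combines fluorescence near 667 nm and signal to noise of each spot.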 The conditions noted are these: higher = more signal.
In experiment [11] the test system is Plasmodium falciparum Sir2 (PF13_0152, Sir2A). Put plainly: pfSir2 binders on small-molecule microarrays, primary screen, biochemical, small-molecule microarray, 635 nm fluorescence (AID 1098).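 Note: score merges spot fluorescence intensity with its signal-to-noise ratio.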 The conditions noted are these: small-molecule microarray binding, fluorescence 635 nm; higher = more signal.
Experiment [12] is described as follows: small-molecule microarray binders of probe aDKK1, primary screen, biochemical, biotinylated probe, 635/667 nm fluorescence (AID 1099).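 Note: score merges 667nm spot fluorescence with signal to noise across triplicate slides; reference of the scale not given here.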 The conditions noted are these: higher = more signal.
Experiment [13] in a line: small-molecule microarray binders of probe aCHRDL2, primary screen, biochemical, biotinylated probe, 635/667 nm fluorescence (AID 1100). Particulars: higher = more signal.
A short description of experiment [14]: splicing luciferase reporter signal modulators, primary screen, spliceosome inhibition project, cell-based, HEK293, splice +/- reporter (AID 1101).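 Note: HEK293 cells carrying a splicing-competent luciferase reporter gene; test concentration not given here.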 Particulars: luminescence, 24 h, higher = more signal, called active from +8 up or from −8 down. In general terms: A reporter such as luciferase makes a cellular process visible.
The target of experiment [15] is Fibroblast growth factor 10 (Homo sapiens) (UniProt O15520). Put plainly: FGF10 binders on small-molecule microarrays, primary screen, biochemical, small-molecule microarray, 635 nm fluorescence (AID 1102). The conditions noted are these: FGF10 binding, fluorescence 635 nm, higher = more signal.
Experiment [16] deals with glycogen synthase kinase-3 (GSK3A per assay name; protocol says GSK3B). Briefly: GSK3 binders on small-molecule microarrays, primary screen, biochemical, small-molecule microarray, 635 nm fluorescence, GSK3A (AID 1103). Note: the record names both GSK3A and GSK3B. The conditions noted are these: small-molecule microarray binding, fluorescence 635 nm; higher = more signal.
In experiment [17] the target is Epidermal growth factor receptor (Homo sapiens) (UniProt P00533). Briefly: EGFR binders on small-molecule microarrays, primary screen, biochemical, small-molecule microarray, 635 nm fluorescence (AID 1104).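 Note: score merges 667 nm emission intensity with spot signal to noise over triplicate slides.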 The conditions noted are these: EGFR binding, higher = more signal.
Experiment [18] concerns the target Follistatin-related protein 3 (Homo sapiens) (UniProt O95633). Briefly: FSTL3 binders on small-molecule microarrays, primary screen, biochemical, small-molecule microarray, 635 nm fluorescence (AID 1105).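 Note: score merges emission near 667 nm and signal to noise per printed spot across three slides.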 The conditions noted are these: FSTL3 binding, higher = more signal.
The target in experiment [19] is Dickkopf-related protein 1 (Homo sapiens) (UniProt O94907). Put plainly: DKK1 binders on small-molecule microarrays, primary screen, biochemical, small-molecule microarray, 635 nm fluorescence scan (AID 1106).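 Note: score merges emission near 667 nm with signal to noise over three replicate slides.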 The conditions noted are these: DKK1 binding, higher = more signal.
The test system of experiment [20] is Inhibin beta A chain (activin A). Briefly: INHBA (activin A) binders on microarrays, primary screen, biochemical, small-molecule microarray, 635 nm fluorescence scan (AID 1107).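 Note: mouse activin A protein probed at 4.33 µg/mL on printed slides; score merges bound-protein fluorescence near 667 nm with spot signal-to-noise.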 The conditions noted are these: small-molecule microarray binding, higher = more signal.

Chain of Dickkopf-related protein 1 (Homo sapiens) (O94907 whole entry, looked up): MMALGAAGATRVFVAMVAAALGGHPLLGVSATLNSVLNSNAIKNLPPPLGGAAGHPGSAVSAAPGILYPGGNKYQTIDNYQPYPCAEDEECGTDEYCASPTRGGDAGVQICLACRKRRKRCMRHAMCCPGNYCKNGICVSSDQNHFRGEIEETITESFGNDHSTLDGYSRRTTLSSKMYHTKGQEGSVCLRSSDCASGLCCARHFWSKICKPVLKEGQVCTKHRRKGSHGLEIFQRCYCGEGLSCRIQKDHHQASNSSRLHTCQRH
Chain of Epidermal growth factor receptor (Homo sapiens) (P00533 whole entry, looked up): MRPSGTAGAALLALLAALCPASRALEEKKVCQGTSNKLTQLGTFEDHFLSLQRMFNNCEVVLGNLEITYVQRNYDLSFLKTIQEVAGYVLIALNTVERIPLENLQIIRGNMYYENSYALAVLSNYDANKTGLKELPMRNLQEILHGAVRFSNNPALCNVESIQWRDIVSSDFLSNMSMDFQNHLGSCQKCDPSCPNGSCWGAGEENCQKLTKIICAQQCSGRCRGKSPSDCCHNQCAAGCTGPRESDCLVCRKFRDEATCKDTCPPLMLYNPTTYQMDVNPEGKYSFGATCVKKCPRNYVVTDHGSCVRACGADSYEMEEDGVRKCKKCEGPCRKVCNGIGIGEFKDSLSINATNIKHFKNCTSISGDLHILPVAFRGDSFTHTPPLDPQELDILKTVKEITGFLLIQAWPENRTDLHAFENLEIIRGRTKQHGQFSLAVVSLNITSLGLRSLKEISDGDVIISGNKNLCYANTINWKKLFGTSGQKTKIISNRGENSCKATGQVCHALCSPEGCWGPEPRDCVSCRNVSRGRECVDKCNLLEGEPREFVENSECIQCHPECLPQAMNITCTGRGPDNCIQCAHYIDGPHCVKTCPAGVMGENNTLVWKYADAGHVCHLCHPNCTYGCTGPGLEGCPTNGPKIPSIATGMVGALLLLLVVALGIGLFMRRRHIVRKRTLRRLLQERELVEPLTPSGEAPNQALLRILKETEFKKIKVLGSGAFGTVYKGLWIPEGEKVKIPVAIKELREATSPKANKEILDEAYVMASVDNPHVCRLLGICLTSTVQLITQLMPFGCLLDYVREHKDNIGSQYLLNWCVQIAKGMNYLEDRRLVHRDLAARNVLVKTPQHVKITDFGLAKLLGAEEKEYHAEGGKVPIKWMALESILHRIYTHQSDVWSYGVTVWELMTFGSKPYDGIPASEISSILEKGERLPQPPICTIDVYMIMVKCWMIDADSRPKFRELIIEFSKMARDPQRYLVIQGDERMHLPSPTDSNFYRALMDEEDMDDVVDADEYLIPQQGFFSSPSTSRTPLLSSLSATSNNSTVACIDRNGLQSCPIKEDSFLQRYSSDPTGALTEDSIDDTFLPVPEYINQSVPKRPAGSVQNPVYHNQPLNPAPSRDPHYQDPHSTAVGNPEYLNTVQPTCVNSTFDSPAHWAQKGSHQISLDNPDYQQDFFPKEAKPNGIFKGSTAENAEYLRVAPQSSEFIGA
Chain of Neurogenic locus notch homolog protein 3 (Homo sapiens) (Q9UM47 whole entry, looked up): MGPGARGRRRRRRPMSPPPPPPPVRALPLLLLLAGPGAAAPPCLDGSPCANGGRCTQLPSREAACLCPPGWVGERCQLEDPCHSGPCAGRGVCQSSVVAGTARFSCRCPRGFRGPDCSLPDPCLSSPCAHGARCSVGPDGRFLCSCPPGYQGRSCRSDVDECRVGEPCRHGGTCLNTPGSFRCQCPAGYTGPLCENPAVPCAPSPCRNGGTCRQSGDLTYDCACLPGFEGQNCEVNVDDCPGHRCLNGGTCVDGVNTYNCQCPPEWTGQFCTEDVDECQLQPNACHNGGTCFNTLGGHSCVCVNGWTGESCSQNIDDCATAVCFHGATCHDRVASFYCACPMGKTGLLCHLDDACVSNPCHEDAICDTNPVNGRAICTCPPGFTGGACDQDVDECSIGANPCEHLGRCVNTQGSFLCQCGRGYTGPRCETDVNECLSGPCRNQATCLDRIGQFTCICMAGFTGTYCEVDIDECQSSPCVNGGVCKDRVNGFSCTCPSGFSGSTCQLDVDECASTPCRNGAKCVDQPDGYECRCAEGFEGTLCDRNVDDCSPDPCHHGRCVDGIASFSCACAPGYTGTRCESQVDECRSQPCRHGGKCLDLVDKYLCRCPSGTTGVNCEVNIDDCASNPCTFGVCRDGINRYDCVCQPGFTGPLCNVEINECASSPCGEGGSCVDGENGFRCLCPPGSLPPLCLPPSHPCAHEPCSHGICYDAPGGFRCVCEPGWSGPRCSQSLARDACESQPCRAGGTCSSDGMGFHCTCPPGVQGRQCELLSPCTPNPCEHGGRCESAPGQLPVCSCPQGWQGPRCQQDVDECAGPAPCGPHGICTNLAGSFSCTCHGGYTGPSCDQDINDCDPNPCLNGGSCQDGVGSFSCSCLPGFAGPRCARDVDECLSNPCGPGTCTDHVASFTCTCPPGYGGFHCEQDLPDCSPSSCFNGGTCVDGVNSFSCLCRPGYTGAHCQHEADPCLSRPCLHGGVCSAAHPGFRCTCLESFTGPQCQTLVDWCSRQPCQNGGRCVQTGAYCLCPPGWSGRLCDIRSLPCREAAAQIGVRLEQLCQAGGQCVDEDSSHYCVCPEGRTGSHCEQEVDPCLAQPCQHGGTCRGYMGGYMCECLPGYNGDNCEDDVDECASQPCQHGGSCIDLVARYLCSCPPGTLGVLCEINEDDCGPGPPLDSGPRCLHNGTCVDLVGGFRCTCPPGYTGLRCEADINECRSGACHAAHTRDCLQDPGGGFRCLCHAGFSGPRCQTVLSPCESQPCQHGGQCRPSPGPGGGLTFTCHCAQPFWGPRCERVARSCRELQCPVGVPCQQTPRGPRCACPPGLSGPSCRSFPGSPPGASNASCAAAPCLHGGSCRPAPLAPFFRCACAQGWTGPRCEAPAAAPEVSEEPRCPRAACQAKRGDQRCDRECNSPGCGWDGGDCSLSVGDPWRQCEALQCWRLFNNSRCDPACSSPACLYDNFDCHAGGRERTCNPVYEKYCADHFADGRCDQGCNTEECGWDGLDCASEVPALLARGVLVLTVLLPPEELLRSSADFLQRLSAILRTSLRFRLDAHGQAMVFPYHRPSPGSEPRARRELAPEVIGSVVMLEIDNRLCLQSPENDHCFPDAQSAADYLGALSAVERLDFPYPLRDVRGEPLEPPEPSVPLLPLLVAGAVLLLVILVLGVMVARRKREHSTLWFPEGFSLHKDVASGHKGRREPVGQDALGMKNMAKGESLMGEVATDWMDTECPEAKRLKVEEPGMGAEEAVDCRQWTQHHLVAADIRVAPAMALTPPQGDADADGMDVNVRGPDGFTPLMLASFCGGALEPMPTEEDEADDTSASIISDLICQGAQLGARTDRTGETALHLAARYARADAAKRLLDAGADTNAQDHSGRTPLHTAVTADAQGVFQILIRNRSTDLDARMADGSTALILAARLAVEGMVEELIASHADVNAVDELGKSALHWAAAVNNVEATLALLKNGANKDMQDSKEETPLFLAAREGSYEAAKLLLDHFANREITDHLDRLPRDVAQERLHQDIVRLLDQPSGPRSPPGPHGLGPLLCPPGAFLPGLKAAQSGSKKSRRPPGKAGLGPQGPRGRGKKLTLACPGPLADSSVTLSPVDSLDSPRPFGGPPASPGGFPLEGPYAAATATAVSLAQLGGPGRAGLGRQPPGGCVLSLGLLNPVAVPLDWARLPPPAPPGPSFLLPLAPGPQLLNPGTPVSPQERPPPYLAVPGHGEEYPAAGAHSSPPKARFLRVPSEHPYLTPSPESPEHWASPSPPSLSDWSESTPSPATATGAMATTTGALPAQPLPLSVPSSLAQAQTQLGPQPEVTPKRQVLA
Chain of Fibroblast growth factor 10 (Homo sapiens) (O15520 whole entry, looked up): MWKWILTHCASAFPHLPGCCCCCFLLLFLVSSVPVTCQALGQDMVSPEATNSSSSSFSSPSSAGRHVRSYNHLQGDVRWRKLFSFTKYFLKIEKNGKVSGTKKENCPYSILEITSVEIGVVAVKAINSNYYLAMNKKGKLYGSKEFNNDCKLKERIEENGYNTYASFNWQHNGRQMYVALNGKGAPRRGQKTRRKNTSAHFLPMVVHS
Chain of Follistatin-related protein 3 (Homo sapiens) (O95633 whole entry, looked up): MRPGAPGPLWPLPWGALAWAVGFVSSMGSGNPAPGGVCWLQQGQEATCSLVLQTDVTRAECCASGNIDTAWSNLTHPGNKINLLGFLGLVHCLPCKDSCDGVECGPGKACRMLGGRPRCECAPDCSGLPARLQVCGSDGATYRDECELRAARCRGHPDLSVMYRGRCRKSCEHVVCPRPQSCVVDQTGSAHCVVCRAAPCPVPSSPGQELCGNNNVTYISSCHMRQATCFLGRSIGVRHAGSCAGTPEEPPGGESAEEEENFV
Chain of Torsin-1A-interacting protein 2 (Homo sapiens) (Q8NFQ8 whole entry, looked up): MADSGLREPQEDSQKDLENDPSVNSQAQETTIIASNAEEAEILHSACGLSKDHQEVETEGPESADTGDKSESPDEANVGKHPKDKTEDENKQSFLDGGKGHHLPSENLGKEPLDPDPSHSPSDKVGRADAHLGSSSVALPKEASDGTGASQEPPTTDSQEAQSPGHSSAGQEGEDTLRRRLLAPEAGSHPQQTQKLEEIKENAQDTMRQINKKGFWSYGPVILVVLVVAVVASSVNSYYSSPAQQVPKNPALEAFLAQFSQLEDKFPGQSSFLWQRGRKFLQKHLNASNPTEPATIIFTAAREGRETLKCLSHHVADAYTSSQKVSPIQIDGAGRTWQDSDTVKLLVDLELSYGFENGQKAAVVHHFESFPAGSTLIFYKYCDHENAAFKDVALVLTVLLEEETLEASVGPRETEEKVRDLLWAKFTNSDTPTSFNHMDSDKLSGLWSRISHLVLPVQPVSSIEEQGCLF

On to `CC(C)N1CC=CC23O[C@@H]4C=CCCOC(=O)C4[C@H]2C(=O)N(CCCCCO)[C@@H]3C1=O` (stereo not given in full), for which the composite z-score was 0.08 in [1]; 0.988 in experiment [5]; -0.242 in experiment [7]; 0.154 in experiment [8]; -0.23 in experiment [9]; -0.236 in [10]. The composite z-score was 1.58 in experiment [11]; -0.188 in experiment [12]; 0.317 in experiment [13]; -0.347 in experiment [15]; -1.26 in experiment [16]; -0.575 in experiment [17]. For the same compound, the figures for the composite z-score in experiment [18], in [19] and in experiment [20] were -0.749, -1.06 and 0.559, respectively. Besides, the z-score in experiment [2] is -0.0489 (inactive); in [3], -0.0017 (inactive); in experiment [4], -0.569 (inactive); in [6], 0.447 (inactive); in experiment [14] it was -0.0254 (inactive).
For `COc1ccc(CCNC(=O)[C@@H]2c3ccccc3C(=O)N(CC34CC5CC(CC(C5)C3)C4)[C@H]2c2ccc(CO)cc2)cc1`, the composite z-score in experiment [1] is 1.12; in experiment [5] it was 2.45; in experiment [7], -0.297; in experiment [8] it was 1.92; in experiment [9], 1.06; in experiment [10], -0.0828. In addition, the composite z-score in experiment [11] was 0.959; in experiment [12], -0.0038; in experiment [13], 0.309; in experiment [15] it was 1.06; in experiment [16], 0.406; in experiment [17], 0.277. The composite z-score in experiment [18] was 0.644; in experiment [19], 0.323; in [20], 0.64. In addition, the z-score is -0.543 (inactive) in [2]; -0.817 (inactive) in [3]; -0.13 (inactive) in experiment [4]; 0.573 (inactive) in experiment [6]; -1.02 (inactive) in [14].
As for `C=CCNC(=O)[C@@H]1[C@H]2C(=O)O[C@H](c3ccccc3)[C@H](c3ccccc3)N2[C@H](c2ccccc2OCCO)[C@@]12C(=O)N(C(=O)OCCOC)c1ccc(C#CCCO)cc12`, the composite z-score in experiment [1] was 1.55; in experiment [5] it was 2.88; in [7], -0.135; in experiment [8] it was 0.96; in experiment [9], 1.08; in experiment [10], 0.038. Besides, the composite z-score is 1.05 in experiment [11]; -0.274 in experiment [12]; 0.272 in [13]; 1.35 in experiment [15]; 1.23 in [16]; 0.266 in experiment [17]. Besides, the composite z-score in experiment [18] amounted to 0.904; in experiment [19], 0.312; in experiment [20] it was 0.241. Also, the z-score was 0.656 (inactive) in experiment [2]; 0.619 (inactive) in [3]; 3.69 (inactive) in experiment [4]; -0.625 (inactive) in experiment [6]; -0.821 (inactive) in [14].
Take `C[N+](C)(C)CCCCCCNC(=O)[C@@H]1C[C@@H]2C(=O)N[C@@H](Cc3ccccc3)C(=O)N2[C@@H]1c1ccc(O)cc1`: the composite z-score in experiment [1] is 1.54; in experiment [5] it was 3.06; in experiment [7] it was -0.183; in [8], 1.46; in [9] it was 1.04; in experiment [10], 0.0144. Moreover, the composite z-score in [11] was 1.61; in experiment [12], -0.409; in experiment [13] it was -0.578; in experiment [15] it was 1.21; in [16], 0.89; in experiment [17], 0.776. Also, the composite z-score in experiment [18] amounted to 1.48; in [19] it was 0.92; in experiment [20] it was 0.633. Also, the z-score in experiment [2] was -0.351 (inactive); in experiment [3], -0.193 (inactive); in [4] it was -0.496 (inactive); in [6] it was -0.0343 (inactive); in experiment [14], 0.372 (inactive).
Consider `COC(=O)[C@@]1(CCS(=O)(=O)c2ccccc2)N=C(c2ccc(OCCCO)cc2)O[C@H]1c1ccccc1N=[N+]=[N-]`, for which the composite z-score is 1.56 in experiment [1]; 3.29 in experiment [5]; -0.0341 in experiment [7]; 0.492 in experiment [8]; 1.09 in [9]; -0.0968 in [10]. The composite z-score in experiment [11] is 1.52; in experiment [12] it was 0.336; in [13], 0.475; in [15] it was 0.419; in experiment [16], 1.29; in experiment [17], 0.491. Further, the figures for the composite z-score in experiment [18], in experiment [19] and in [20] were 0.969, 0.425 and 0.865, respectively. Moreover, the z-score in experiment [2] is 0.349 (inactive); in experiment [3], -0.238 (inactive); in experiment [4], 34.6 (active); in experiment [6], 0.96 (inactive); in experiment [14], 0.177 (inactive).
